In PubChem BioAssay (Tox21):
Values joined by “and” are separate entries in the source; they are usually repeats but may differ in a detail not shown here. Equal values may be shown once. Inconclusive results are not listed. Active and inactive are the calls of the source. Unless noted, the call rests on the fitted dose curve; in most records, active means well fitted curve in the direction sought with a large enough effect in the repeat runs; inconclusive means weak or mixed curves; inactive means no such curve, though single readings can be large; an effect the other way counts as inactive or inconclusive.

Experiments:
[1] = target: Thyrotropin-releasing hormone receptor (Homo sapiens) (UniProt P34981); experiment: qHTS assay to identify small molecule agonists of the thyrotropin-releasing hormone receptor (TRHR) signaling pathway (AID 1346891; calls by dose curve;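 further: HEK293 cells expressing TRHR with calcium dye readout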); settings: TRHR-HEK293 calcium fluorescence, agonist mode; series mostly up to 57.6 µM
Procedure, shortened: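 Kinetic fluorescence (3 min, 1 s intervals) reported intracellular calcium after compound transfer onto TRHR-Hek293 cells pre-loaded with dye for 2 h at 37 °C.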

[2] = Human pregnane X receptor (PXR) small molecule agonists, qHTS cell viability counter screen (AID 1346977); settings: PXR-Luc HepG2 viability, CellTiter-Fluor, 24 h; series mostly up to 92.4 µM; further: nearly all actives have a fitted effect of over 50% in size
Procedure, shortened: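 HepG2 cells stably carrying the PXR-Luc reporter are cultured with 5% charcoal-stripped FBS and treated with compounds for 24hr. CellTiter-Fluor is added at 23hr and fluorescence is read after 1hr.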

[3] = Caspase-3/7 induction in HepG2 cells by small molecules, qHTS assay (AID 1346978); settings: HepG2 caspase-3/7 activation, Caspase-Glo luminescence, 17 h; series mostly up to 92.4 µM; further: nearly all actives have a fitted effect of over 15% in size
Procedure, shortened: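 Caspase-3/7 induction was measured by Caspase-Glo 3/7 luminescence (30 min, room temperature) after a 17 hr compound exposure of wild-type HepG2 cells seeded at 2,000 per well and pre-incubated 5 hr.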

[4] = Caspase-3/7 induction in CHO-K1 cells by small molecules, qHTS cell viability counter screen (AID 1346979); settings: CellTiter-Fluor fluorescence, 17 h; series mostly up to 42.5 µM; further: nearly all actives have a fitted effect of over 35% in size; further: potency means the concentration at half of the fitted maximal effect
Procedure, shortened: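 Seeding: 1,500 CHO-K1 cells/well. Rest: 5hr, 37C. Treatment: compounds in DMSO, 16hr. Read: CellTiter-Fluor, 1hr, fluorescence.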

[5] = Caspase-3/7 induction in CHO-K1 cells by small molecules, qHTS assay (AID 1346980); settings: CHO-K1 caspase-3/7 induction, Caspase-Glo luminescence, 17 h; series mostly up to 92.4 µM; further: nearly all actives have a fitted effect of over 15% in size
Procedure, shortened: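 Luminescent Caspase-Glo 3/7 read (30min, room temperature) quantified apoptosis induction. Cells were wild-type CHO-K1, treated with compound for 17hr at 37 C and 5% CO2.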

[6] = Caspase-3/7 induction in HepG2 cells by small molecules, qHTS cell viability counter screen (AID 1346981); settings: CellTiter-Fluor fluorescence, 17 h; series mostly up to 92.4 µM; further: nearly all actives have a fitted effect of over 30% in size
Procedure, shortened: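 Counter screen for cytotoxicity: HepG2 exposed 16 hr to compounds, then CellTiter-Fluor viability signal (fluorescence, 1 hr reagent incubation).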

[7] = target: Nuclear receptor subfamily 1 group I member 2 (Homo sapiens) (UniProt O75469); experiment: Human pregnane X receptor (PXR) small molecule agonists, qHTS assay (AID 1346982); settings: PXR-Luc HepG2, CYP3A4 luciferase reporter, 24 h; series mostly up to 92.4 µM; further: nearly all actives have a fitted effect of over 35% in size; further: potency means the concentration at half of the fitted maximal effect
Procedure, shortened: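 Luminescence (ONE-Glo, 30 min RT) after 24 hr compound exposure of PXR-Luc HepG2 cells; cells rested 5 hr post-plating in 5% charcoal-stripped FBS medium.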

[8] = target: Nuclear receptor subfamily 1 group I member 2 (Rattus norvegicus) (UniProt Q9R1A7); experiment: Rat pregnane X receptor (rPXR) activation by small molecules, qHTS assay (AID 1346983); settings: rPXR luciferase reporter cells, One-Glo luminescence, 24 h; hits give high values; further: nearly all actives have a fitted effect of over 20% in size
Procedure, shortened: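 Luminescent readout (One-Glo luciferase, 30 min room temperature) followed 24 hr compound treatment at 37 C of rPXR cells plated 2,000 per well and preincubated 5hr; qHTS format with compounds delivered in DMSO.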

[9] = target: Nuclear receptor subfamily 1 group I member 2 (Homo sapiens) (UniProt O75469); experiment: CYP3A4 induction through human pregnane X receptor (PXR) by small molecules, qHTS assay (AID 1346984); settings: DPX-2 HepG2 PXR, CYP3A4-luciferin luminescence, 24 h; series mostly up to 46.1 µM; further: nearly all actives have a fitted effect of over 40% in size
Procedure, shortened: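 DPX-2 reporter cells; 24h cpd, 37C; Luciferin-IPA 3uM final x3h; One-Glo 30 min RT; lumi read.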

[10] = target: Nuclear receptor subfamily 1 group I member 2 (Homo sapiens) (UniProt O75469); experiment: Human pregnane X receptor (PXR) activation by small molecules, qHTS assay (AID 1346985); settings: DPX-2 HepG2 CYP3A4-luciferase, 24 h; series mostly up to 38.3 µM; further: nearly all actives have a fitted effect of over 40% in size
Procedure, shortened: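 DPX-2 cells (HepG2 co-transfected with a PXR response element and a CYP3A4-promoter luciferase construct) were seeded at 2,000 per well, rested 5 hr at 37C, then exposed to DMSO-dissolved compounds for 24 hr. Activation was read as luciferase luminescence.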
On the % scale 0 is the no-effect control and ±100 the full control effect.

Chain of Nuclear receptor subfamily 1 group I member 2 (Homo sapiens) (O75469 whole entry, looked up): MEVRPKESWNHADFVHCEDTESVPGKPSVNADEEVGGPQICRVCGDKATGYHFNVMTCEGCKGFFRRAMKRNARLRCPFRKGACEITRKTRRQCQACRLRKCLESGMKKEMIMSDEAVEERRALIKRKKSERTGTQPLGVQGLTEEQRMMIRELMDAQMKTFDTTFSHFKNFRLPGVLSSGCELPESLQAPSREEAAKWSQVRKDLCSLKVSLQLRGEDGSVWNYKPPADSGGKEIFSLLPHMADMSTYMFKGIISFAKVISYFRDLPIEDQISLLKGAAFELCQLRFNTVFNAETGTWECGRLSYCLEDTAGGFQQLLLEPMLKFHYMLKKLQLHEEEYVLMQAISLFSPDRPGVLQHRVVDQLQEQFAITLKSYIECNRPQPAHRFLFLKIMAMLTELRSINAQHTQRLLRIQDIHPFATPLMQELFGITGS
Chain of Thyrotropin-releasing hormone receptor (Homo sapiens) (P34981 whole entry, looked up): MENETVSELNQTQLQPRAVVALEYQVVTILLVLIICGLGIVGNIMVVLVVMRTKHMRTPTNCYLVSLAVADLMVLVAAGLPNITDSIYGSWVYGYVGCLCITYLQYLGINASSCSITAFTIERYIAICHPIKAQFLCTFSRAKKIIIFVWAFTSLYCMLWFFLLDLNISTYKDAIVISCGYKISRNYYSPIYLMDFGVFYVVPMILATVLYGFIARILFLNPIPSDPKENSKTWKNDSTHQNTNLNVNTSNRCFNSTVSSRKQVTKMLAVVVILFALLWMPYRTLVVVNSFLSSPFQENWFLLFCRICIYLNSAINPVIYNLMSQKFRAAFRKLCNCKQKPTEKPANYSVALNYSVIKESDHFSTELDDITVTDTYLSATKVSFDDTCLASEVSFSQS
Chain of Nuclear receptor subfamily 1 group I member 2 (Rattus norvegicus) (Q9R1A7 whole entry, looked up): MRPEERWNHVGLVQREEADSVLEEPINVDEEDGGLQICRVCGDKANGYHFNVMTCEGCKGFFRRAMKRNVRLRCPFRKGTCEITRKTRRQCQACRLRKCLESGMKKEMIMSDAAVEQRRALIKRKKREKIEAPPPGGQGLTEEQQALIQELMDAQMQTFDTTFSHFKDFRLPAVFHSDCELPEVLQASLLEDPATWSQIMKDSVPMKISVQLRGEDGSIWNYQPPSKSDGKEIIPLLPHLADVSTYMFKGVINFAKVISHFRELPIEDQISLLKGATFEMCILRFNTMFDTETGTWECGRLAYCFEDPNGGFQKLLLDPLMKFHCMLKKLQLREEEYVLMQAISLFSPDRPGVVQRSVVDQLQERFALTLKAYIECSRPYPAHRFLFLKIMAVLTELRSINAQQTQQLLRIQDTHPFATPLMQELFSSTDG

Cc1cnc(NS(=O)(=O)c2ccc(N)cc2)nc1
inactive: outcome [1] | Potency [2] | Potency [3] | Potency [4] | outcome [5] | Potency [6] | Potency [7]

CC(C)(c1ccc(O)cc1)c1ccc(O)cc1
inactive: outcome [1] | Potency [2] | Potency [3] | outcome [5] | Potency [6]
active: Potency [4] 69.8 µM | Potency [7] 24.1 µM and 9.86 µM

CC(C)(O)C#CC(C)(C)O
inactive: outcome [1] | Potency [2] | Potency [3] | Potency [4] | outcome [5] | Potency [6] | Potency [7]

Cc1ccc(=O)n(-c2ccccc2)c1
inactive: outcome [1] | Potency [2] | Potency [3] | Potency [4] | outcome [5] | Potency [6] | Potency [7]

CN1C(=O)N(C)C(O)C1O (configuration not stated)
inactive: outcome [1] | Potency [2] | Potency [3] | Potency [4] | outcome [5] | Potency [6] | Potency [7]

C=C[Si](OC(=C)C)(OC(=C)C)OC(=C)C
inactive: outcome [1] | Potency [2] | Potency [3] | Potency [4] | outcome [5] | Potency [6] | Potency [7]

COC(=O)NN
inactive: outcome [1] | Potency [2] | Potency [3] | Potency [4] | outcome [5] | Potency [6] | Potency [7]

COC(=O)c1cc(C(=O)OC)cc(S(=O)(=O)O)c1
inactive: outcome [1] | Potency [2] | Potency [3] | Potency [4] | outcome [5] | Potency [6] | Potency [7]

CC(=O)CC(C)(C)C1CCCCC1
inactive: outcome [1] | Potency [2] | Potency [3] | Potency [4] | outcome [5] | Potency [6] | Potency [7]

Cc1c(O)cccc1O
inactive: outcome [1] | Potency [2] | Potency [3] | Potency [4] | outcome [5] | Potency [6] | Potency [7]

Nc1c[n+](N2CCOCC2)no1
inactive: outcome [1] | Potency [2] | Potency [3] | Potency [4] | outcome [5] | Potency [6] | Potency [7]

C=C(C)CS(=O)(=O)O
inactive: outcome [1] | Potency [2] | Potency [3] | Potency [4] | outcome [5] | Potency [6] | Potency [7]

COc1ccc2c(c1)c(CC(=O)OCC(=O)O)c(C)n2C(=O)c1ccc(Cl)cc1
inactive: outcome [1] | Potency [2] | Potency [3] | Potency [4] | outcome [5] | Potency [6] | Potency [7]

COCCCOCCCOC
inactive: outcome [1] | Potency [2] | Potency [3] | Potency [4] | outcome [5] | Potency [6] | Potency [7]

CCCCCCCCS(=O)(=O)Cl
inactive: outcome [1] | Potency [2] | Potency [3] | Potency [4] | outcome [5] | Potency [6] | Potency [7]

N=c1nc(N2CCCCC2)cc(N)n1O
inactive: outcome [1] | Potency [2] | Potency [3] | Potency [4] | outcome [5] | Potency [6] | Potency [7]

O=C1CCCCCCCCCCCN1
inactive: outcome [1] | Potency [2] | Potency [3] | Potency [4] | outcome [5] | Potency [6]
active: Potency [7] 48.5 µM and 27.3 µM

CCCCCOC(=O)CCCCC
inactive: outcome [1] | Potency [2] | Potency [3] | Potency [4] | outcome [5] | Potency [6] | Potency [7]

C[C@H]1C[C@@H](O)CC(C)(C)C1
inactive: outcome [1] | Potency [2] | Potency [3] | Potency [4] | outcome [5] | Potency [6] | Potency [7]

CC(C)(C)c1nnc(NS(=O)(=O)c2ccccc2)s1
active: Potency [7] 11.9 µM
inactive: outcome [1] | Potency [2] | Potency [3] | Potency [4] | outcome [5] | Potency [6]

O=c1cc(CO)occ1O
inactive: outcome [1] | Potency [2] | Potency [3] | Potency [4] | outcome [5] | Potency [6] | Potency [7]

Nc1cc(=O)[nH]c(N)n1
inactive: outcome [1] | Potency [2] | Potency [3] | Potency [4] | outcome [5] | Potency [6] | Potency [7]

N[C@H]1CN(c2c(F)cc3c(=O)c(C(=O)O)cn(C4C[C@H]4F)c3c2Cl)CC12CC2 (some centres not stated)
inactive: outcome [1] | Potency [2] | Potency [3] | Potency [4] | outcome [5] | Potency [6] | Potency [7]

CC(=O)Nc1ccc(S(N)(=O)=O)cc1
inactive: outcome [1] | Potency [2] | Potency [3] | Potency [4] | outcome [5] | Potency [6] | Potency [7]

N[C@@H](C(=O)N[C@@H]1C(=O)N2C(C(=O)O)=C(Cl)CS[C@H]12)c1ccccc1
inactive: activation [1] -0.0304% [at 5.23 µM] | activity change, negative = cytotoxicity [2] 4.82% [at 8.39 µM] | caspase activation [3] 0.709% [at 8.39 µM] | activity change, negative = cytotoxicity [4] 1.61% [at 8.39 µM] | caspase-3/7 activation [5] -1.31% [at 8.39 µM] | activity change, negative = cytotoxicity [6] 4.06% [at 8.39 µM] | activation [7] -7.63% [at 8.39 µM] | max activation [8] -2.39% | Potency [9] | Potency [10]

CO[Si](CCCOCC1CO1)(OC)OC (configuration not stated)
inactive: outcome [1] | Potency [2] | Potency [3] | Potency [4] | outcome [5] | Potency [6] | Potency [7]

CN1CC(=O)NC1=N
inactive: outcome [1] | Potency [2] | Potency [3] | Potency [4] | outcome [5] | Potency [6] | Potency [7] | max activation [8] -5.88% | Potency [9] | Potency [10]

CCOC(=O)c1ccc(C)cc1
inactive: outcome [1] | Potency [2] | Potency [3] | Potency [4] | outcome [5] | Potency [6] | Potency [7]
